Laboratory results reported in PubChem BioAssay (EPA / NIEHS).
Results filed as inconclusive are left out. The source made the active and inactive calls. Rule for the calls: active = hit-call score of the fitted dose curve at least 0.9, where 1 is the maximum; inconclusive = response in the unintended direction; inactive = score below 0.9.

Columns and labels:
[1] = TOX21_p53_BLA_p2_viability: Viability Assessment in the Tox21 HCT-116 p53 Agonism Beta-lactamase Assay, Phase 2 (AID 2283591);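 note: actives lower the ATP signal meaning cytotoxicity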
Outline: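 Cytotoxicity readout: CellTiter-Glo ATP luminescence, 30 min at room temperature, after the beta-lactamase read. Cells were HCT116 exposed 16 h at 37C to compounds pin-transferred at 217-fold dilution from DMSO stocks.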

[2] = target: Cellular tumor antigen p53 (Homo sapiens) (UniProt P04637); test: TOX21_p53_BLA_p2_ratio: Tox21 HCT-116 p53 Agonism Beta-lactamase Assay, Ratio, Phase 2 (AID 2283592)
Sequence of Cellular tumor antigen p53 (Homo sapiens) (P04637 whole entry, looked up): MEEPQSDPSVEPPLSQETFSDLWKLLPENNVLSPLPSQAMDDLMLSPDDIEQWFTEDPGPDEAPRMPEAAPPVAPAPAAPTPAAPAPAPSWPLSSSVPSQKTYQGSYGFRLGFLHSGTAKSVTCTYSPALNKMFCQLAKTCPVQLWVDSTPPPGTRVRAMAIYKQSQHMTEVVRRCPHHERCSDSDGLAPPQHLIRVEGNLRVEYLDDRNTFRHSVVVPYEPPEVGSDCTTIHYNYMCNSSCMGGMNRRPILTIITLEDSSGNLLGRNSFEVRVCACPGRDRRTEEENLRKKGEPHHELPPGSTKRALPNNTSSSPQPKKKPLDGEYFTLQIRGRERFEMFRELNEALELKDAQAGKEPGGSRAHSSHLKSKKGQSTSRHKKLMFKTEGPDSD
Outline: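 An inducible beta-lactamase reporter in HCT116 cells signals p53 pathway activation. After 16 h chemical exposure at 37C, cells load CCF4-AM substrate for 2 h at room temperature; activity is the cleaved/uncleaved emission ratio relative to DMSO.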

[3] = TOX21_p53_BLA_p3_viability: Viability Assessment in the Tox21 HCT-116 p53 Agonism Beta-lactamase Assay, Phase 3 (AID 2283593);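 note: cells exposed to compound for 16 h before reading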
Outline: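 Cellular ATP was quantified by CellTiter-Glo luminescence, read after 30 min at room temperature. Beforehand, HCT116 cells (4000/well) received compound 5 h post-seeding, 217-fold diluted from DMSO, then incubated 16 h at 37C.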

[4] = target: Cellular tumor antigen p53 (Homo sapiens) (UniProt P04637); test: TOX21_p53_BLA_p3_ratio: Tox21 HCT-116 p53 Agonism Beta-lactamase Assay, Ratio, Phase 3 (AID 2283596)
Outline: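 HCT116 p53-bla cells (4000/well) given compound in DMSO (217-fold dilution) after 5 h, incubated 16 h at 37C. CCF4-AM substrate 2 h at room temperature; 460/530 nm emission ratio, gain fitted against DMSO.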

[5] = target: Cellular tumor antigen p53 (Homo sapiens) (UniProt P04637); test: TOX21_p53_BLA_p5_ratio: Tox21 HCT-116 p53 Agonism Beta-lactamase Assay, Ratio, Phase 5 (AID 2283599)
Outline: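 Beta-lactamase reporter ratio (blue 460 nm over green 530 nm, 405 nm excitation) after 2 h CCF4-AM loading, in HCT-116 cells exposed 16 h at 37 C to compounds pinned at 217-fold dilution. Increases relative to DMSO baseline scored.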

[6] = target: Cellular tumor antigen p53 (Homo sapiens) (UniProt P04637); test: TOX21_p53_BLA_p4_ratio: Tox21 HCT-116 p53 Agonism Beta-lactamase Assay, Ratio, Phase 4 (AID 2283601)
Outline: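 Signal is the blue/green (460nm/530nm) ratio of cleaved versus uncleaved CCF4-AM substrate, read after 2 h substrate loading. Cells were HCT116 carrying the p53-responsive beta-lactamase reporter, dosed 16 h at 37C, 5% CO2; CellTiter-Glo measured in parallel.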

[7] = TOX21_p53_BLA_p5_viability: Viability Assessment in the Tox21 HCT-116 p53 Agonism Beta-lactamase Assay, Phase 5 (AID 2283600)
Outline: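 Counter-readout for cytotoxicity: ATP-dependent luminescence from CellTiter-Glo, read in the beta-lactamase wells after 30 min at RT, following a 16 h compound exposure at 37C.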

Measured: AC50

O=C(O)CC(Cl)C(=O)O (stereo not drawn)
active: [2] 57.3 µM
inactive: [1] | [3] | [4] | [5] | [6]

NC(=O)CI
inactive: [1] | [2] | [3] | [4] | [5] | [6]

N#CC(C#N)=C(C#N)C#N
inactive: [1] | [2] | [3] | [4] | [7]

CC(C)(C)NCC(O)c1ccccc1Cl (stereo not drawn)
inactive: [1] | [2] | [3] | [4] | [5] | [7] | [6]

C=CC1CC=CCC1 (stereo not drawn)
inactive: [1] | [2] | [3] | [4] | [5]

O=[N+]([O-])/C=C/c1ccccc1
active: [2] 12 µM
inactive: [1] | [3] | [4] | [5] | [6]

N#CC1(N=NC2(C#N)CCCCC2)CCCCC1
inactive: [1] | [2] | [3] | [4] | [5] | [6]

Oc1cccc(Cl)c1
inactive: [1] | [2] | [3] | [4] | [5] | [7] | [6]
